GPR151 activ – activators of human GPR151, primary screen, cell-based, PathHunter beta-arrestin, luminescence | G-protein coupled receptor 151 (Homo sapiens), Q8TDV0 | PathHunter beta-arrestin GPR151 cells | activation, % at 11.2 µM | 650,000 tested, 1% active; in the data active = activation above about 4.9%;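 also: 0% = median of compound wells and 100% = cells with positive control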
Target sequence (Q8TDV0 whole entry, looked up): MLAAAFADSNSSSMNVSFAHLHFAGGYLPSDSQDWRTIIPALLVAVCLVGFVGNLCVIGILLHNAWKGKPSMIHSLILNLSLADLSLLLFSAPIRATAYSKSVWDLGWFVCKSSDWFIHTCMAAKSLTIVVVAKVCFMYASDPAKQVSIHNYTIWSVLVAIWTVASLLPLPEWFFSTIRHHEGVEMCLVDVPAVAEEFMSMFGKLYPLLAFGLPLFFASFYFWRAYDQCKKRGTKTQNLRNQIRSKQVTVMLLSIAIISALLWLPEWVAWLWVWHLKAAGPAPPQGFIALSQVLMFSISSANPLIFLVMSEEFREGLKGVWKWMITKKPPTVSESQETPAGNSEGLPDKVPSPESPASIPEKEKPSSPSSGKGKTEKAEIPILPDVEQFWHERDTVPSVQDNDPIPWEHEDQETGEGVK
MITF primary – MITF inhibitors, primary screen, biochemical, AlphaScreen, human. AlphaScreen MITF homodimerization, bead proximity signal. inhibition, % at 2.6 µM. 650,000 tested, 0.91% active; in the data active = inhibition above about 50%;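 also: 0% = vehicle wells with protein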
FBW7 act – FBW7 E3 ligase activators, primary screen, biochemical, AlphaScreen, human | AlphaScreen FBW7–phospho-cyclin E peptide binding, activator screen | normalized activity (activation), % at 26.1 µM | 650,000 tested, 0.13% active; in the data active = normalized activity above about 1.9%;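 also: purified mutant Fbw7 with reduced substrate affinity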
TEAD-YAP block – TEAD-YAP interaction inhibition, primary screen, TEAD-YAP interaction inhibitor project, luminescence, HEK-TIYL cells. inhibition, % at 9.12 µM. TEAD-Gal4/YAP UAS-luciferase luminescence. 640,000 tested, 1.4% active. AID 1259422, 2018; in the data active = inhibition above about 32%;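 also: 0% = median of test compound wells and 100% = reference inhibitor wells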
Active calls of the source: *. Shown are actives, neighbours in structure and some others; about 3.4% of the full set was active somewhere.

SMILES	GPR151 activ	MITF primary	FBW7 act	TEAD-YAP block
Cc1ccn2cc(-c3ccccc3Br)nc2c1	-6	6	0	33*
COC(=O)Cc1c(C)c2cc(Cl)c(OCC(=O)c3cccc([N+](=O)[O-])c3)cc2oc1=O	3	-3	0	7
CSc1ccc(CN2CCc3nnc(C(C)C)n3CC2)cc1	0	6	0	3
Cn1cc(-c2ccc3cnc(Nc4ccc(N5CCOCC5)nc4)nc3c2Cl)cn1	0	-7	0	51*
Cc1ccc(N2CCN(c3ncnc4sc(C)c(C)c34)CC2)cc1	1	12	0	7
O=C(O)c1ccc2c(c1)C1C=CCC1C(c1cccc([N+](=O)[O-])c1)N2 (stereo not given)	1	83*	-1	14
CC(=O)c1cccc(-c2nc(NC3CCN(Cc4ccccc4)CC3)c3ncn(C(C)C)c3n2)c1	1	-3	0	73*
Cc1ccccc1C(=O)N/N=C/c1cccc(O)c1O	0	26	-1	59*
Cc1[nH]c2ccc(OC(F)(F)F)cc2c1CCNC(=O)c1cc([N+](=O)[O-])ccc1Cl	0	6	0	66*
Nc1cc2c(cc1S(=O)(=O)O)C(=O)c1ccccc1C2=O	-7	18	0	-11
COc1ccc(C2CC(C(F)(F)F)n3ncc(C(=O)Nc4cccc(C)c4C)c3N2)cc1OC (stereo not given)	-1	19	0	-15
CCCCCCCCCCCCC[N+](C)(C)Cc1ccccc1	1	24	0	38*
CN1C(=O)C(C)(C)c2cc(S(=O)(=O)N(C)CC(=O)NCC3CCCO3)ccc21 (stereo not given)	2	15	0	-8
CCn1c(CN2CCN(c3ccccc3)CC2)nc2c1c(=O)n(C)c(=O)n2C	2	0	0	46*
COc1cc(OC)cc(C(=O)c2c(N)sc3c2CCC(C)C3)c1 (stereo not given)	1	-5	0	54*
O=C(CCOc1ccccc1)Nc1ccc(Cl)c(Cl)c1	-1	-2	0	4
Brc1ccc(-c2ccc(C3CCCCC3)cn2)cc1	1	6	0	63*
Cc1nnnn1/C(=C\c1ccccc1)C(=O)N[C@H](c1nc2ccccc2[nH]1)C(C)C	0	5	0	49*
CCC(C)N1CCN(C(=O)c2cccc(OC)c2)CC1 (stereo not given)	-1	41	0	-18
COc1cc(CNc2nccn3c(-c4ccsc4)cnc23)cc(OC)c1OC	1	13	0	-4
CC(=O)c1cc(C(=O)N2CCc3ccc(NC(=O)C4CCCO4)cc3C2)cs1 (stereo not given)	-1	1	0	8
O=c1c(O)cc2c(-c3ccccc3)c3cc(O)c(O)c(Br)c3oc-2c1Br	0	96*	-1	-5
O=[N+]([O-])c1nn(-c2ccc3c(c2)OCCO3)n(O)c1=Nc1ccccc1	-1	0	0	89*
COC(=O)C1(C(F)(F)F)N=C2C=CC(Cl)=CN2C(c2ccccc2)=N1 (stereo not given)	0	15	0	3
O=C(CN(c1ccccc1)S(=O)(=O)c1ccccc1)N1CCN(c2ccccc2)CC1	1	10	0	3
SMILES	GPR151 activ	MITF primary	FBW7 act	TEAD-YAP block
CCN(CC)c1nc(NC2CC2)nc(N2CCc3ccccc3C2)n1	4	0	0	16
O=C1OCC2=C1C(c1ccc(F)cc1)c1cc3c(cc1N2)OCCO3 (stereo not given)	0	-2	0	53*
O=C(N/N=C/c1ccc(O)cc1O)c1ccccc1O	-1	4	-1	52*
Nc1cccc(-c2cncc(C(=O)NCCCN3CCCC3=O)c2)c1	0	-1	0	-4
COc1cccc(/C=C2/NC(=O)N(c3ccccc3)C2=O)c1O	-7	-11	0	35*
CN(C(=O)c1cccc2ncccc12)c1nc2c(s1)CCc1occc1-2	0	12	7.5*	-7
COc1cc(C2C3=C(COC3=O)Nc3ccc4ccccc4c32)ccc1O (stereo not given)	3	-28	0	56*
Oc1c(C(Nc2cccnc2)c2cccs2)ccc2cccnc12 (stereo not given)	1	3	0	27
CC1(C)C(C(=O)O)N2C(=O)C(NC(=O)C(C(=O)O)c3ccccc3)C2S1=O (stereo not given)	-1	23	2.5*	1
Cc1cc(C(=O)N/N=C/c2cc(N=Nc3ccccc3)ccc2O)n[nH]1	0	28	0	62*
CN1C(=S)NC2c3ccccc3O[C@@]1(C)C2C(=O)Nc1ccccc1 (stereo not given in full)	0	-6	0	5
COc1ccc(N2CCN(CC(O)COc3ccc(Br)cc3)CC2)cc1 (stereo not given)	-1	8	0	-1
Cc1ccc(-c2csc3ncc(C(=O)NC4CCCCC4)c(=O)n23)cc1	1	-7	1	-2
Cc1ccccc1-n1c(O)c(C=NCCc2c[nH]c3ccccc23)c(=O)[nH]c1=S	0	0	0	4
CCCCN(CC)S(=O)(=O)c1ccc(C(=O)Nc2ccc3sc(C)nc3c2)cc1	0	21	0	53*
CCC1=Nc2cc(C(=O)NCC(OC)OC)ccc2Sc2ccccc21	0	5	0	36*
COC(=O)c1ccc(COC(=O)c2ccc3[nH]c(C)c(C)c3c2)o1	-2	12	0	-6
COc1ccc(-c2nnc(SCC(=O)NCc3ccccc3)nc2-c2ccc(OC)c(OC)c2)cc1OC	0	-12	0	47*
O=C(Nc1ccc(C(=O)c2ccc(Cl)cc2)c(Cl)c1)c1cc(Cl)ccc1O	1	1	0	40*
O=C(NC1CCCC1)c1cc(COc2ccc3ncccc3c2)on1	1	-4	0	40*
COc1ccc(C2CC(C(F)(F)F)n3nc(C(=O)Nc4cccc(C(F)(F)F)c4)cc3N2)cc1 (stereo not given)	0	-6	0	0
O=C(CSc1nncs1)Nc1ccc(OCc2ccccc2)cc1	4	-15	12*	-22
COc1ccc(C2CCN(S(=O)(=O)c3ccc(C)s3)C2)cc1 (stereo not given)	-1	1	0	2

Compound activity as filed in PubChem.
